Consider 40 sequences from the supplement of paper PMC6555819.

The assay has as its system VDR:RXRa (NR concentration 270 nM, RXRa partner concentration 90 nM). The experiment in a line: PBM binding z-score (relative to random genomic background probes); higher = stronger binding; sequences stand for … in GC…GCGATTGACAGCGTAGAATGAAGG
The protocol:
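Protein-binding microarray (Agilent 4x180K custom design, double-stranded 60-nt probes: 5' GC cap, 34-nt variable region, 24-nt constant primer region; full probe sequence given). Purified or IVT nuclear receptor:RXRα heterodimers (3:1 NR:RXRα, mostly 270:90 nM) or homodimers were incubated for 1 h in PBS with 2% milk and no ligand, then detected with Alexa488 antibodies. Fluorescence from o1-orientation probes (~5 replicates averaged) was converted to z-scores against 500 random hg19 background probes. Variable regions are seed direct-repeat (DR0–DR5) sites, all their single-nucleotide variants and half-site ablations.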
Take CCTTACGGGTCAAGGTTATAGAACGGGTGGTACG: the PBM binding z-score came out at 3.42. The value for ATCTCTAGGTGAAGTTCAGTGAAAGATCGATAGA was 0.563; that for AGAACGAAGGCACGCTGAGTTGATAGCAGAGTAG was -0.487; that for ATCGCTAGGTAACCAAGTTCAGTGAATGCCGAAC was 3.74. The value for GCTGCTAGGACAACTGATGGTCAGCTAAAGCTCG was -0.904; that for CCTACTGGGCCCAAGGTCATTGATTCCAATGCTC was 3. As to TAGCCTAGGTCATGGGCCAGTATACCACGCGAAC, the PBM binding z-score amounted to 1.97.

Regarding CAGCCTAGGTCAGGGCCAGTATCGGAGGAACGTT, the PBM binding z-score is -0.0138. In turn, ATCGAAAGGTCGTAGGTGAGTATACCCACCCGAA had a PBM binding z-score of 3.47.

The sequence TCTTGTAGATCAATACAGGTTAAGAAAGTGCGCT had a PBM binding z-score of 1.26. The value for ACTAGTCGGTCAGCTGAGGTCACACACAATTCGG was 5.12; that for ATCTCTAGGTTAAGTTCAGTGAAAGATCGATAGA was 2.37. To CTACCAAGGTGAACAGGGTCGTTGATTACTATTC belongs 5.66; to ACAGACAGGTGATGAAGGTATCTCAGGCTATCAT, -0.0743.

CCGACTGGGGCAATGTTACCATAACGCACAGCCA: the PBM binding z-score was -0.586. To GCATATAGGTAATACAAGGTGAATGTCCGATTGT belongs 0.106. To GCTGCTAGGTCAGGTTAGTCAGCTAACGGGTACG belongs 0.235. To CAAACTAGGTCACCGGTAGGTCAAAGTCCGCATG belongs 4.75.

GCAGACAGGTGAAACGCAGGTAGCTCAGGGTGGC returned a PBM binding z-score of -0.649. To CACACTAGGTCAAGGTCAAAGTCGGTTTGTGCCA belongs 5.17; to GCTGCTAGGTCAGGTTGGGCAGCTAACGGGTACG, -0.00639; to CGTCCAAGGTCATAGGAGGTTAGTGAAGACAGAT, 5. The value for CTACCAAGGTGAGCAAGGTCGTTGATTACTATTC was 5.03. The value for ATCGAAAGGTCGACTAGGTGAGTATACACCGTTT was 3.25; that for CGAACTAGGTCATCCAGGACAGGGAATACATTGA was 4.1; that for TCTTGTAGATCACCAGGTTAAGAAAGCTGGCCAA was 0.86.

As to CCTTACGGGTCACTGACAGGTAATAGCATTTGGA, the PBM binding z-score stood at 3.17. To TAGCCTAGTTCAGATCGGGCCAGTATACGCTATA belongs -0.0916; to CCTACTGGGCCACGAAGGGTCATTGATTCAGTGA, 3.09. The value for GTACCAAGGTGAATAGGTCGTTGTTGAGTAGGCG was 0.825. To TAGCCTAGGTCATTCAGGGGCCAGTACAGAAAGC belongs 3.33; to TCGAGTTGGTTAGGGGCATTCAGAATGGCGTCGA, 1.84. In turn, AGAACTAGGGCACGCTGAGTTGATAGCAGAGTAG yielded a PBM binding z-score of 0.303. The value for CCTATTTGGTCAGGAGGTCACACACCGGATATGA was 4.05; that for TCTATTAGTTGATTAGGGAAACCGAAACAGCGGA was 0.846; that for AGTCAAAGTTCATCTAGGTAACGGAAGATATGCT was 4.95. The value for TCTTGTAGATCAAGCAGGTTGAGAAAGCCTGAGT was 0.285; that for CCTACTGGGCCATCAGGTCGTTGATATCAACGTT was 0.18. The value for GATACAGGGTCAGCTATAGGCCAGAGTATGGAAA was 2.46. Sequence CTCGACAGGTCGGTTGAGGTGAGTATACGGATAA registered a PBM binding z-score of 0.149.
